Laboratory results published in the supplement of paper PMC10849652.
Of roughly 7,900 targets only a part is listed; those with a hit were picked by preference. About 0.6% of all pairs of compound and target were hits. A number with no mark means an inactive call.

How the values were obtained:
Test in all cases: log2 fold change, soluble protein after heating vs DMSO (PISA); higher = thermal stabilisation; K562 cells, 10 uM, 30 min; active = over 0.2 and 3.5 SD of the protein, either way, in both replicates (recomputed)
[1] = compound: NC(=O)Nc1cc(-c2cccc(F)c2)sc1C(=O)N[C@H]1CCCNC1
Outline: (§1)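 Soluble protein was defined as the supernatant after 21,000xg for 90 min. It came from K562 cells at 2×10^6 cells/mL given 10 μM compound for 30 min, heated in aliquots for 3 min across 48°C-58°C, pooled, and extracted in PBS with 0.5% NP-40 at 4°C, and was quantified by TMTpro 16plex LC-MS/MS with equalised channel sums. Thermal stability against control samples, from duplicates, is reported as log2 fold change.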

[2] = compound: NC(=O)c1cnc(N[C@@H]2CCCC[C@@H]2N)nc1Nc1cccc(-n2nccn2)c1
Outline: as §1

[3] = compound: NC1(c2ccc(-c3nc4ccn5c(=O)[nH]nc5c4cc3-c3ccccc3)cc2)CCC1
Outline: as §1

[4] = compound: NCC(=O)Nc1ccc(-n2nc(C(F)(F)F)cc2-c2ccc3c(ccc4ccccc43)c2)cc1
Outline: as §1

entinostat = compound: Nc1ccccc1NC(=O)c1ccc(CNC(=O)OCc2cccnc2)cc1 [entinostat]
Outline: as §1

vorinostat = compound: O=C(CCCCCCC(=O)Nc1ccccc1)NO [vorinostat]
Outline: as §1

citarinostat = compound: O=C(CCCCCCNC(=O)c1cnc(N(c2ccccc2)c2ccccc2Cl)nc1)NO [citarinostat]
Outline: as §1

silmitasertib = compound: O=C(O)c1ccc2c(c1)nc(Nc1cccc(Cl)c1)c1ccncc12 [silmitasertib]
Outline: as §1

[5] = compound: O=C1NC(=O)C(c2cnc3ccccn23)=C1c1cn2c3c(cc(F)cc13)CN(C(=O)N1CCCCC1)CC2
Outline: as §1

[6] = compound: c1cc(OCCN2CCCCC2)cc(-c2n[nH]c3ccc(-c4nnc[nH]4)cc23)c1
Outline: as §1

entospletinib = compound: c1cn2cc(-c3ccc4cn[nH]c4c3)nc(Nc3ccc(N4CCOCC4)cc3)c2n1 [entospletinib]
Outline: as §1

Target: SLK isoform 2 (UniProt Q9H2G2)
Chain of UniProt Q9H2G2 (Q9H2G2 whole entry, looked up): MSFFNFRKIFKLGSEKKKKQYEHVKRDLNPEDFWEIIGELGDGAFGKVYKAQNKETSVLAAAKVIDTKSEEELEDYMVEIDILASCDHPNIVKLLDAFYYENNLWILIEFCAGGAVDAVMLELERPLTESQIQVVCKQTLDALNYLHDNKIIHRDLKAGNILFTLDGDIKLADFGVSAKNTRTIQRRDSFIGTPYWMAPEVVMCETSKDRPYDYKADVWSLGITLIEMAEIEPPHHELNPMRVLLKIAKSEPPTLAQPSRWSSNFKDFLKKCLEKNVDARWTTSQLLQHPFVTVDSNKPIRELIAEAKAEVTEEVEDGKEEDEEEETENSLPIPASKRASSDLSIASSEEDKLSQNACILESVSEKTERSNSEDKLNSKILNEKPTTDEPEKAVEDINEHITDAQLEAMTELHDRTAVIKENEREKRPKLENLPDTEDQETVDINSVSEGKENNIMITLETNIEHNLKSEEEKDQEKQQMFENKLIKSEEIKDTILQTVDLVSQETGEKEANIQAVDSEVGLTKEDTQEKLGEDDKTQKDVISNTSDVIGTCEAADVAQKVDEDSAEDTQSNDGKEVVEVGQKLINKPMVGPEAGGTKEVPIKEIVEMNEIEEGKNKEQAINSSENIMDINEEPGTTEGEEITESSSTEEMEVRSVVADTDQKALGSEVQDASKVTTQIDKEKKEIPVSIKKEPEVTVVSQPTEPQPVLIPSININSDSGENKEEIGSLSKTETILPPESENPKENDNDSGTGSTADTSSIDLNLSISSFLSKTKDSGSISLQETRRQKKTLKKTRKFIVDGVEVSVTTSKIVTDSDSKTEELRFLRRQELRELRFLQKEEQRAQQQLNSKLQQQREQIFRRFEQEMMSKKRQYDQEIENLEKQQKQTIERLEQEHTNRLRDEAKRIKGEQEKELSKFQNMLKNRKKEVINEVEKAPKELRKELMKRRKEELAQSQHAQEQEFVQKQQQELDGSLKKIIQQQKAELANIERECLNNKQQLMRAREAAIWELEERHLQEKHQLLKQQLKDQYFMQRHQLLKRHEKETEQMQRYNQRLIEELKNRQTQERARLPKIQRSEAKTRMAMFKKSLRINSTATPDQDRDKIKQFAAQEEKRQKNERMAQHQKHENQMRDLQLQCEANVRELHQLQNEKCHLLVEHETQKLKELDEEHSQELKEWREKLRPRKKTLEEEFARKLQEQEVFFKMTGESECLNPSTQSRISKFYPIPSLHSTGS
- log2 fold change [1]: -0.314 (active)
- log2 fold change [2]: -0.042
- log2 fold change [3]: -0.058
- log2 fold change [4]: -0.014
- log2 fold change (entinostat): 0.048
- log2 fold change (vorinostat): 0.006
- log2 fold change (citarinostat): 0.074
- log2 fold change (silmitasertib): 0.124
- log2 fold change [5]: 0.009
- log2 fold change [6]: -0.044
- log2 fold change (entospletinib): -0.059

Target: SLC25A42 (UniProt Q86VD7)
- log2 fold change [1]: 0.121
- log2 fold change [2]: 0.021
- log2 fold change [3]: -0.015
- log2 fold change [4]: 0.05
- log2 fold change (entinostat): -0.027
- log2 fold change (vorinostat): -0.102
- log2 fold change (citarinostat): -0.015
- log2 fold change (silmitasertib): -0.033
- log2 fold change [5]: -0.034
- log2 fold change [6]: -0.046
- log2 fold change (entospletinib): 0.055

Target: SNUPN (UniProt O95149)
Chain of UniProt O95149 (O95149 whole entry, looked up): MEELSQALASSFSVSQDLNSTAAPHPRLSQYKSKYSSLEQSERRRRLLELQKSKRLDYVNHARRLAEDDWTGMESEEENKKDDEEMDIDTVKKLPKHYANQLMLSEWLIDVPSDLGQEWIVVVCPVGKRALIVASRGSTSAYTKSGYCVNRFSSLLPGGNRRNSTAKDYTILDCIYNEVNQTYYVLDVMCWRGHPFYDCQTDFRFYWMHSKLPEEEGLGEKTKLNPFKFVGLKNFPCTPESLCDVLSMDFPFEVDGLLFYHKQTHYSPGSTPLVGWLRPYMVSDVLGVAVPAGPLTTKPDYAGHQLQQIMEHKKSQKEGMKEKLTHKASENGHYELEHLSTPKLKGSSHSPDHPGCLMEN
- log2 fold change [1]: -0.031
- log2 fold change [2]: -0.06
- log2 fold change [3]: -0.095
- log2 fold change [4]: -0.063
- log2 fold change (entinostat): 0.06
- log2 fold change (vorinostat): 0.027
- log2 fold change (citarinostat): -0.082
- log2 fold change (silmitasertib): 0.027
- log2 fold change [5]: -0.077
- log2 fold change [6]: 0.071
- log2 fold change (entospletinib): 0.064

Target: TM9SF4 (UniProt Q92544)
Chain of UniProt Q92544 (Q92544 whole entry, looked up): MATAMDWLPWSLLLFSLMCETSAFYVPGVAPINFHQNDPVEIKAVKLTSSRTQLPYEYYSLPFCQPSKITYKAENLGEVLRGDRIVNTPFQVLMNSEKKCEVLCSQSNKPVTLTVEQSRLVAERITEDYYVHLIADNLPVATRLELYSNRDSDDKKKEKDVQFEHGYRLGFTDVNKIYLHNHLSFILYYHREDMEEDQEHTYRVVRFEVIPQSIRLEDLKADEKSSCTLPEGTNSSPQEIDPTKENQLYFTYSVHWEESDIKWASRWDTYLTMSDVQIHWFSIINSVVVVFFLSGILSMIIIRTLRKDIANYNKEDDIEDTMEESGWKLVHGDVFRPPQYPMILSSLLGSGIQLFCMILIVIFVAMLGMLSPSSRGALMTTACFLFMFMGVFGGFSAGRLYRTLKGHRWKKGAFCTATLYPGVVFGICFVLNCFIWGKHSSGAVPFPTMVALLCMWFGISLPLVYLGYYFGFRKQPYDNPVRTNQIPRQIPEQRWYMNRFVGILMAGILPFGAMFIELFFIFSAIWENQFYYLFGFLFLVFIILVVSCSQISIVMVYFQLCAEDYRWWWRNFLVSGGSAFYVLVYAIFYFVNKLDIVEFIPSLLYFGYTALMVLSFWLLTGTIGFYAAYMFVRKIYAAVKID
- log2 fold change [1]: 0.024
- log2 fold change [2]: 0.064
- log2 fold change [3]: -0.061
- log2 fold change [4]: 0.032
- log2 fold change (entinostat): -0.01
- log2 fold change (vorinostat): 0.146
- log2 fold change (citarinostat): 0.044
- log2 fold change (silmitasertib): 0.03
- log2 fold change [5]: -0.011
- log2 fold change [6]: -0.057
- log2 fold change (entospletinib): 0.022

Target: SNX5 (UniProt Q9Y5X3)
Chain of UniProt Q9Y5X3 (Q9Y5X3 whole entry, looked up): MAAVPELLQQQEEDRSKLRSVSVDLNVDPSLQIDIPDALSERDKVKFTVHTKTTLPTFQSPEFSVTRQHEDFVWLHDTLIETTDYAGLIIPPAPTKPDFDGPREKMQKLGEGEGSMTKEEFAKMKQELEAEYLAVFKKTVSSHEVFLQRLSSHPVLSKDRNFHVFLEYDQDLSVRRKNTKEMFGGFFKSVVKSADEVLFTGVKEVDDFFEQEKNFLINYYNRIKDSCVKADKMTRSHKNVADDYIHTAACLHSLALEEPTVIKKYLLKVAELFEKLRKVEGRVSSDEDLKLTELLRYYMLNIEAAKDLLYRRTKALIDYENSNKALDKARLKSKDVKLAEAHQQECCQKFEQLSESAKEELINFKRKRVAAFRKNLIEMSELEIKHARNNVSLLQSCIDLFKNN
- log2 fold change [1]: -0.022
- log2 fold change [2]: -0.275
- log2 fold change [3]: -0.332 (active)
- log2 fold change [4]: -0.037
- log2 fold change (entinostat): 0.078
- log2 fold change (vorinostat): 0.108
- log2 fold change (citarinostat): 0.09
- log2 fold change (silmitasertib): -0.061
- log2 fold change [5]: -0.006
- log2 fold change [6]: -0.11
- log2 fold change (entospletinib): -0.002

Target: TAOK3 (UniProt Q9H2K8)
Chain of UniProt Q9H2K8 (Q9H2K8 whole entry, looked up): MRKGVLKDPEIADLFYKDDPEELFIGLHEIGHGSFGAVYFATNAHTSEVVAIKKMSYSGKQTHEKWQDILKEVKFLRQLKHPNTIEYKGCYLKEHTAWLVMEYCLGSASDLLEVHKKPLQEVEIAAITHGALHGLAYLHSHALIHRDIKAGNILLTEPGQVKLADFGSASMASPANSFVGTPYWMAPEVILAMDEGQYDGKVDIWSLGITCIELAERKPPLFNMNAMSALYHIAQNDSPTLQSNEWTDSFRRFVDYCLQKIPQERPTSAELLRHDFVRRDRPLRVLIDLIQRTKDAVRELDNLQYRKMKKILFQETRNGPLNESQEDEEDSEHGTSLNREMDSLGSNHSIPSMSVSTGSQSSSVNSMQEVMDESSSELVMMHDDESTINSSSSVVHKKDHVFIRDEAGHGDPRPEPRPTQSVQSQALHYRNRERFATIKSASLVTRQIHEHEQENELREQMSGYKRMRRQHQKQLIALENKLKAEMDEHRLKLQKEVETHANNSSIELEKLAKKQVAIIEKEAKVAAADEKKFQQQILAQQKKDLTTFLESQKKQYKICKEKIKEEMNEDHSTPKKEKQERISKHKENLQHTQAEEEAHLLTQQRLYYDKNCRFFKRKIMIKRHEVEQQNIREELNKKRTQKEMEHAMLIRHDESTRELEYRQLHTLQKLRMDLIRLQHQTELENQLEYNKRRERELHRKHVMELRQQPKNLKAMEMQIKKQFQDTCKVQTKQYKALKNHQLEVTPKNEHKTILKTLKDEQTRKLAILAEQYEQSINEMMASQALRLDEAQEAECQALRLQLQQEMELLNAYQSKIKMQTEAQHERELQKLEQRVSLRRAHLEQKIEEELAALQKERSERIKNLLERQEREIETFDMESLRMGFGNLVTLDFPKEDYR
- log2 fold change [1]: -0.013
- log2 fold change [2]: -0.149
- log2 fold change [3]: -0.048
- log2 fold change [4]: 0
- log2 fold change (entinostat): 0.034
- log2 fold change (vorinostat): 0.036
- log2 fold change (citarinostat): 0.106
- log2 fold change (silmitasertib): 0
- log2 fold change [5]: 0.021
- log2 fold change [6]: -0.203
- log2 fold change (entospletinib): -0.016

Target: TBC1D23 (UniProt Q9NUY8)
Chain of UniProt Q9NUY8 (Q9NUY8 whole entry, looked up): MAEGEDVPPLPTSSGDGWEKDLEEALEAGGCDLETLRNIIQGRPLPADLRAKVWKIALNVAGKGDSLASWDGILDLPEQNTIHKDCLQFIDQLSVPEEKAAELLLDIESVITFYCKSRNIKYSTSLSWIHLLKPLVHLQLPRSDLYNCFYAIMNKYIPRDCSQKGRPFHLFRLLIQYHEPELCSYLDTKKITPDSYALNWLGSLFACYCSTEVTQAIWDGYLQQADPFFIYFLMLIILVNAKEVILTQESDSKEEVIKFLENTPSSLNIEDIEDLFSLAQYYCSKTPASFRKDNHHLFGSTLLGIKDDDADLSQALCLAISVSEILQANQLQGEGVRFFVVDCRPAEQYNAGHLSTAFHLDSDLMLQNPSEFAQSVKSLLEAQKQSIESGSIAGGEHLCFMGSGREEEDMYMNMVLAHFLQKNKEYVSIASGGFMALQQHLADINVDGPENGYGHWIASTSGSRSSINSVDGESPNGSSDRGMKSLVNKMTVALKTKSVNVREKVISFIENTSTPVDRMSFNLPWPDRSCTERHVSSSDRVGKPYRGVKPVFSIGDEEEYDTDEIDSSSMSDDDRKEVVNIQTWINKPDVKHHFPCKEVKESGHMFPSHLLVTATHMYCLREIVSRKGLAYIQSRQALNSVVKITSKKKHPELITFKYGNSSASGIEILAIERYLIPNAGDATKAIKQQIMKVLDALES
- log2 fold change [1]: 0.015
- log2 fold change [2]: -0.135
- log2 fold change [3]: -0.33 (active)
- log2 fold change [4]: -0.009
- log2 fold change (entinostat): 0.06
- log2 fold change (vorinostat): 0.115
- log2 fold change (citarinostat): 0.045
- log2 fold change (silmitasertib): 0.02
- log2 fold change [5]: -0.073
- log2 fold change [6]: -0.047
- log2 fold change (entospletinib): -0.045

Target: SNRPB2 (UniProt P08579)
Chain of UniProt P08579 (P08579 whole entry, looked up): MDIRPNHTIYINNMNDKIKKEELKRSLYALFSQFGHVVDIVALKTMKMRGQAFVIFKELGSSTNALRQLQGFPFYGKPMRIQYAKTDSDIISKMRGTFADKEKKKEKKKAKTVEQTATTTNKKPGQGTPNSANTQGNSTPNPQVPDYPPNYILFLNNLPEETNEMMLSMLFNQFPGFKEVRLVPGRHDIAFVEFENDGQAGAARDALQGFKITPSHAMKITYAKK
- log2 fold change [1]: 0.047
- log2 fold change [2]: -0.012
- log2 fold change [3]: 0.03
- log2 fold change [4]: 0.038
- log2 fold change (entinostat): -0.016
- log2 fold change (vorinostat): -0.027
- log2 fold change (citarinostat): 0.023
- log2 fold change (silmitasertib): 0.051
- log2 fold change [5]: 0.046
- log2 fold change [6]: -0.034
- log2 fold change (entospletinib): -0.026

Target: TIMM10 (UniProt P62072)
Chain of UniProt P62072 (P62072 whole entry, looked up): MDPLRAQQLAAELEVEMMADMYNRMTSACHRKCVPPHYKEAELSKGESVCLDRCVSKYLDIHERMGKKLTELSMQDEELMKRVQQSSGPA
- log2 fold change [1]: -0.004
- log2 fold change [2]: 0.042
- log2 fold change [3]: -0.027
- log2 fold change [4]: -0.077
- log2 fold change (entinostat): 0.058
- log2 fold change (vorinostat): -0.048
- log2 fold change (citarinostat): -0.012
- log2 fold change (silmitasertib): 0.009
- log2 fold change [5]: -0.04
- log2 fold change [6]: -0.043
- log2 fold change (entospletinib): 0.009

Target: STARD7 (UniProt Q9NQZ5)
Chain of UniProt Q9NQZ5 (Q9NQZ5 whole entry, looked up): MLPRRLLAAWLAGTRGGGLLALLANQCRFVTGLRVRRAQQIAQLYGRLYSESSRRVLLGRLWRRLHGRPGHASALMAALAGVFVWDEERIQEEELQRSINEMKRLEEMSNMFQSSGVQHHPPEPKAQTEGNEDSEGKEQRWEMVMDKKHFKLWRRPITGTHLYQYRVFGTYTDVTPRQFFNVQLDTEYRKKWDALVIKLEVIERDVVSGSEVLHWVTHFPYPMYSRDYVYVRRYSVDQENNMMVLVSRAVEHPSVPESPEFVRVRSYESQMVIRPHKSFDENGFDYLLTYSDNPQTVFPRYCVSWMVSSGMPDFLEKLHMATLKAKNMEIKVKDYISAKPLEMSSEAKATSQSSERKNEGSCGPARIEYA
- log2 fold change [1]: -0.048
- log2 fold change [2]: -0.113
- log2 fold change [3]: -0.088
- log2 fold change [4]: 0.012
- log2 fold change (entinostat): 0.008
- log2 fold change (vorinostat): 0.114
- log2 fold change (citarinostat): 0.073
- log2 fold change (silmitasertib): -0.011
- log2 fold change [5]: 0.341 (active)
- log2 fold change [6]: -0.089
- log2 fold change (entospletinib): -0.052
